Results from PubChem BioAssay AID651719 (The Scripps Research Institute Molecular Screening Center, 2012).
Among all 360,000 compounds or so, about 1,600 (0.44%) were called active.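 Rule for the calls: active = inhibition above the screen-wide average plus 3 SD (cut at about 13% in these data); inactive = the rest.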 The sample as a whole holds a higher share of actives than the screen did.

What follows are compounds tested against Galanin receptor type 3 (Homo sapiens) (UniProt O60755) (assay: GalR3 antagonists in HEK293 cells, primary screen, cell-based, fluorescence readout (AID 651719;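 note: forskolin and galanin both at EC90 stimulate the cells; cAMP rise reported by CNG channel membrane potential dye signal; 0% = forskolin plus galanin with DMSO and 100% = forskolin alone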)). Settings: HEK293 GalR3-CNG cAMP membrane potential fluorescence; at 3 µM; hits give high values.
Sequence of Galanin receptor type 3 (Homo sapiens) (O60755 1-299 limits assumed): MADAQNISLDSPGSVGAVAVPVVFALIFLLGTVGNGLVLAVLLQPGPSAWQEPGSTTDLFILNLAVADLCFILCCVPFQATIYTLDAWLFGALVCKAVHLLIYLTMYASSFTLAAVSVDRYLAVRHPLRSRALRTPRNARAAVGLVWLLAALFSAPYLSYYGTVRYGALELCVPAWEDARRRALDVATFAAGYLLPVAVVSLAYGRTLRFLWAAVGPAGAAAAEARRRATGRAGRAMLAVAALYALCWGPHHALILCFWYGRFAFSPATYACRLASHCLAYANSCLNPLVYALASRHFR
With CCCCCCCCCCCCn1ccc(=N)cc1 the inhibition was 75.6% (active).
With O=c1[nH]c(=O)n(-c2ccccc2)c(O)c1C=NC12CN3CN(CN(C3)C1)C2 the inhibition was 5.15% (inactive).
In the case of COC(=O)C1=C(c2cc3ccccc3s2)C[C@@H]2CC[C@H]1N2C(=O)NC(C)C, the inhibition is reported as -4.53% (inactive).
CCCC(C)n1[nH]c(=O)c2c1NC(=O)CSC2c1ccc(OC)c(OC)c1 (stereo not given) was tested, and the inhibition was -3.1% (inactive).
COc1ccc2c(c1)[C@@]13CCCCC1[C@@H](C2)NCC3 (stereo not given in full) was tested, and the inhibition was -3.82% (inactive).
O=c1c2ccccc2nc(-c2ccccc2)n1-c1ccccn1 was tested, and the inhibition was -5.42% (inactive).
With COC(=O)C1=C(c2cc3ccccc3s2)C[C@@H]2CC[C@H]1N2C(=O)NCCO the inhibition was -2.95% (inactive).
C[C@]12CC[C@H](O)C[C@H]1CC[C@@H]1C2CC[C@]2(C)[C@@H](C3=CC(=O)OC3)[C@@H](O)C[C@]12O (stereo not given in full) was tested, and the inhibition was 30.2% (active).
With C/C=C/CC1(CC)C(=O)NC(=S)NC1=O the inhibition was -12.8% (inactive).
In the case of CS(=O)(=O)N1CCC2CCNC2C1 (stereo not given), the inhibition is reported as 0.87% (inactive).
With COc1ccc(CN2CCN(c3ccccc3F)CC2)c(OC)c1 the inhibition was -4.46% (inactive).
COc1ccc(-n2c(-c3ccccc3)nc3ccccc3c2=O)cc1 was tested, and the inhibition was 16.9% (active).
In the case of CCN(CC)C(=O)c1ccc(NC(=O)c2cc(-n3cnnc3)ccc2Cl)cc1, the inhibition is reported as -1.92% (inactive).
CC12CCC(O)CC1CCC1C2CCC2(C)C(C(=O)CC(O)C(F)(F)F)CCC12 (stereo not given) was tested, and the inhibition was -1.5% (inactive).
In the case of Clc1ccc([C@@H]2CC3CCC2N3)cn1 (stereo not given in full), the inhibition is reported as -3.43% (inactive).
Cc1ccc(-n2c(-c3ccc([N+](=O)[O-])cc3)nc3ccccc3c2=O)cc1 was tested, and the inhibition was -3.3% (inactive).
In the case of COC(=O)C1=C(c2cc3ccccc3s2)C[C@@H]2CC[C@H]1N2C(=O)NCc1cccc2ccccc12, the inhibition is reported as 17.8% (active).
Cc1cc(N2CCNC[C@@H]2C)ccc1N1CC[C@H](O)C1 was tested, and the inhibition was -7.28% (inactive).
With Brc1ccc2c(c1)CNCc1cnnn1-2 the inhibition was -5.56% (inactive).
In the case of CCN(CC)C(=O)[C@@H]1C=C2c3cccc4[nH]c(Br)c(c34)C[C@H]2N(C)C1, the inhibition is reported as -11% (inactive).
For CCOC(=O)[C@]12Cc3ccccc3[C@H]1N(C1CCCCC1)C(=O)c1cc(OC)ccc12, the inhibition was -8.42% (inactive).
O=S(=O)(c1ccccc1)N1CCC2CCNC2C1 (stereo not given) was tested, and the inhibition was -5.66% (inactive).
In the case of COC1C(O)C(C)OC(OC2CCC3(C=O)C(CCC4C3CCC3(C)C(C5=CC(=O)OC5)CCC43O)C2)C1O (stereo not given), the inhibition is reported as 43% (active).
With CCC(C)NC1(c2ccccc2)CCCCC1 (stereo not given) the inhibition was -2.56% (inactive).
With COc1cc(OC)cc(C(=O)NCCN2CCC3(CC2)C(=O)NCN3c2ccccc2)c1 the inhibition was -6.02% (inactive).
